An excerpt weighted towards active compounds, which were near 1.5% of everything screened.
TrxR1 substrate: qHTS Assay for Substrates of Mammalian Selenoprotein Thioredoxin Reductase 1 (TrxR1): qHTS; Thioredoxin reductase 1, cytoplasmic (Rattus norvegicus), O89049; purified TrxR1 substrate turnover, NADPH consumption readout; Potency, µM (highest dose often 114 µM), without a hit: at the top dose activity change, negative = substrate turnover; 390,000 tested, 0.01% active; AID 588456, 2011; further: potency means the concentration at half of the fitted maximal effect; nearly all actives have a fitted effect of over 50% in size
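Rat TrxR1, dispensed at 90 nM, was prereduced with 400 uM NADPH (final) for 5 min at ~22 deg C, then incubated with compound 15 min before 400 uM selenite. A first-read NADPH fluorescence drop versus no-compound background flagged substrates.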
Giardia kill: Small Molecules that selectively kill Giardia lamblia: qHTS; 340,000 tested, 0.15% active; AID 540267, 2011; Giardia lamblia trophozoite viability; activity change, % at 7.66 µM, hits read low; in the data active means activity change below about -80%; inconclusive means between about -30% and that limit;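 further: parasites exposed to compound for two days anaerobically before the ATP read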
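Anaerobic 48 hrs incubation at 37 deg C of 100 trophozoites/well with test compounds; ATPLite 1-Step luminescence, 15-30 min RT, reports cellular ATP as viability.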
TrxR1 inh: qHTS Assay for Inhibitors of Mammalian Selenoprotein Thioredoxin Reductase 1 (TrxR1): qHTS; recombinant rTrxR1, NADPH fluorescence consumption, selenite substrate; Potency, µM (highest dose often 114 µM), without a hit: at the top dose activity change, negative = inhibition, hits mostly inhibitors; 390,000 tested, 1% active; further: potency means the concentration at half of the fitted maximal effect; nearly all actives have a fitted effect of over 65% in size
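Rat TrxR1 (90 nM in the dispensed reagent) was pre-reduced with 400 uM NADPH for 5 min at room temperature, then incubated with compound for 15 min. After 400 uM selenite was added, NADPH fluorescence (Ex 340/Em 450 nm) was followed for 8 min.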
GALK inhibitor: qHTS Assay for Inhibitors of Human Galactokinase (GALK). P51570. Purified GALK, Kinase-Glo residual ATP luminescence. Potency, µM (highest dose often 57.5 µM), without a hit: at the highest dose activity change, negative = inhibition, usual class: inhibitors. 270,000 tested, 0.007% active. AID 1868, 2009; further: potency means the concentration at half of the fitted maximal effect
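ATP-depletion format; final 35 uM ATP, 100 uM D-galactose, 5 nM enzyme; pH 8.0 HEPES/Mg2+ buffer; 60 min RT; luminescence read 10 min after detection reagent.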
PI4K2A block: qHTS for small molecular inhibitors of PI4K2A; Phosphatidylinositol 4-kinase type 2-alpha (Homo sapiens), Q9BTU6; purified PI4K2A, ADP-Glo luminescence, 1 h; active compounds read low; activity change, negative = inhibition, % at 76.9 µM; 420,000 tested, 0.13% active; AID 1346378, 2018; in the data active means activity change below about -50%; inconclusive means mostly about -30% to -49%;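 further: -100% = wells without enzyme as full effect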
Target sequence (Q9BTU6 whole entry, looked up): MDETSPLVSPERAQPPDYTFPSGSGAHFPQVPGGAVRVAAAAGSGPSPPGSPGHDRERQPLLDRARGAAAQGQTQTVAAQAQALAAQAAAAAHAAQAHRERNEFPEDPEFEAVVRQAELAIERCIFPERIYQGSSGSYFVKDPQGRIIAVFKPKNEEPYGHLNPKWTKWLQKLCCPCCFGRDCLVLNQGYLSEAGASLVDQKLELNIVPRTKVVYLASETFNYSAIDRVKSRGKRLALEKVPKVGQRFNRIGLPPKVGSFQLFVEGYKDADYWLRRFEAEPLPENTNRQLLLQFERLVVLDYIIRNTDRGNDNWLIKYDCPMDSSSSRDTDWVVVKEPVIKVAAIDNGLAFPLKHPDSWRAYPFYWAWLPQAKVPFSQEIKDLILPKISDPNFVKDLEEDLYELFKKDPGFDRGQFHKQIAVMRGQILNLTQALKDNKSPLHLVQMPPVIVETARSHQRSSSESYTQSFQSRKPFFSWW
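Compounds are screened against recombinant PI4K2A using PI as substrate and ATP, the latter dispensed at 300 microM. Reactions run one hour at ambient temperature before ADP-Glo detection; full inhibition defined by wells lacking enzyme.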
FBPA coupling cs: qHTS Assay for Inhibitors of Fructose-1,6-bisphosphate Aldolase from Giardia Lamblia: Coupling assay counterscreen | activity change, negative = inhibition, % at 58.2 µM, hits read low | 290,000 tested, 0.67% active | coupling enzyme system counterscreen, AmpLite Red fluorescence; in the data active means activity change below about -30%
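Counterscreen lacking aldolase: glyceraldehyde-3-phosphate coupling-enzyme reagent preincubated 10 min at RT with compound (at 57.5 uM final), then substrate/coupling system with AmpLite Red added; fluorescence read at 525/598 nm after 20 min RT.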
* marks the source's active call; other numbers are inactive results; u = inconclusive; x = no result given; ! = not confirmed by another sample; [ ] = another dose, or the depositor's remark. Unless noted, the call rests on the fitted dose curve; in most records, active means well fitted curve in the direction sought with a large enough effect; inconclusive means small, poorly fitted or top-dose-only effect, or another doubt; inactive means no such curve, though single readings can be large; an effect the other way counts as inactive or inconclusive. Unless noted, on the % scale 0 is the no-effect control and ±100 the full control effect.

SMILES	TrxR1 substrate	Giardia kill	TrxR1 inh	GALK inhibitor	PI4K2A block	FBPA coupling cs
O=C(N/N=C\c1ccc([N+](=O)[O-])o1)c1cncc(Br)c1	2%[57.1 µM]	u	22µM*	6%	-1	0
O=C(CSc1ccc(-c2ccco2)nn1)NCCc1ccccc1	3%	-9	18µM*	-2%	2	-4
Cc1ccc(S(=O)(=O)c2nnn3c2nc(N2CCC(C)CC2)c2cc(Cl)ccc23)cc1C	21%	x	-1%	x	0	x
COC(=O)c1ccccc1NC(=S)NC(=O)c1ccccc1C	6%	-7	11µM*	-2%	13	0
CCN1CCc2c(sc(NC(=S)NC(=O)c3ccccc3)c2C#N)C1	-8%	33	18µM*	0%	-20	-4
N#C/C(=C/c1ccc(N2CCCCCC2)o1)c1ccc(F)cc1	11%[57.1 µM]	-1	5µM*	x	6	x
Cc1ccc2nc(-c3ccc(NC(=O)CSc4nnc(-c5ccccc5)n4Cc4ccco4)cc3)sc2c1	x	x	x	x	-7	x
Cc1ncc([N+](=O)[O-])n1CCOC(=O)NC(NCc1ccccc1)C(Cl)(Cl)Cl (centres undefined)	-12%	u	-15%	4%	-10	1
CC(=O)c1ccc(NC(=O)c2nc(-c3ccccc3)n(-c3ccccc3)n2)cc1	-10%	x	-12%	x	1	x
O=c1c2c3nc4ccccc4nc3n(Cc3ccccc3)c2ncn1Cc1ccco1	25%	-8	18µM*	-4%	u	-9
CCCCN(C)C(=O)c1cc2cc3ccc(OC)cc3nc2s1	42%	-22	-14%	5%	-55*	0
Cc1cc(C)c2c(c1)[C@@H]1C=CC[C@@H]1[C@H](c1ccc(S(=O)(=O)N3CCOCC3)cc1)N2	-4%	-11	2.8µM*	-1%	8	-4
CC(C)NCCCC1(C(N)=O)c2ccccc2-c2ccccc21	x	x	x	x	-1	x
CCCCc1ccc(NC(=O)COC(=O)c2ccccc2OCC(=O)Nc2ccc(Br)cc2)cc1	-1%	x	23%	x	x	x
COc1cc(CN2c3ccc(Br)cc3C(=O)CS2(=O)=O)cc(OC)c1	-5%	x	u	x	x	x
NC(=O)c1c(N)[nH]c(C(=O)c2ccccc2)c1-c1cccc2ccccc12	x	x	x	x	-3	x
COc1cc2c(C#N)c(N3CCCC3)nc(N)c2c(N)n1	16µM*!	13	-26%[57.1 µM]	-8%	-55*!	-31*
CCOc1ccccc1-c1nnc2n1N=C(c1cc(OC)cc(OC)c1)CS2	x	x	x	x	x	2
Cc1nn2c(=O)cc(COC(=O)c3ccccc3NC(=O)C(C)C)nc2s1	6%[57.1 µM]	x	11%[57.1 µM]	x	9	x
O=C(O)C1=C(C2CCCCC2)C(=O)c2ccccc21	4%[11.4 µM]	3	4%[11.4 µM]	x	8	x
Cc1ccc(-n2nc3c(c2NC(=O)c2ccc(Br)o2)CSC3)c(C)c1	8%	2	-12%	-1%	2	-35*
O=C(CC(c1ccccc1)c1ccco1)N1CCCCC1 (centres undefined)	x	x	x	-2%	x	0
Cc1cc(NC(=O)CCOc2ccc(F)cc2)no1	6%	u	14µM*	-2%	16	3
COC(=O)c1ccc2c(c1)C(C)(C)C(/C=C/c1ccc(O)cc1)=[N+]2C	64%	-18	56µM*	0%	-22	-2
COC(=O)c1cc(-c2cnc(OC)nc2OC)c(=O)n2c1CCC2	x	x	x	x	0	x
SMILES	TrxR1 substrate	Giardia kill	TrxR1 inh	GALK inhibitor	PI4K2A block	FBPA coupling cs
CC(=O)C1=C(C)OC(N)=C(C#N)C1c1ccncc1 (centres undefined)	9%[57.1 µM]	-21	3%	1%	-1	-25
O=[N+]([O-])c1nccn1CCCCCCN1CCOCC1	x	x	x	x	-5	x
O=C(O)C1Nc2c(O)cccc2C2C=CCC12 (centres undefined)	-8%	-2	35µM*	1%	u	-6
CCOc1ccccc1CNC(=O)Cn1nc(C)c2nn(-c3ccc(Cl)cc3)c(C)c2c1=O	4%[57.1 µM]	x	19%[57.1 µM]	x	-1	x
O=C(O)/C=C/C(=O)Nc1ccc(O)cc1	-1%	35	71µM*	x	-20	-25
O=C1OCCN1/N=C/c1ccc([N+](=O)[O-])o1	4%	-92*	u	0%	-3	-14
Cc1nn2c3c(cnc2c1-c1ccccc1)C(=O)CCC3	1%	1	8%	0%	3	1
O=C(CSc1nnc(NC(=O)c2cccc(F)c2)s1)NCC1CCCO1 (centres undefined)	-7%	-12	-12%	-1%	3	x
O=S(=O)(CCSc1nc2ccccc2o1)c1nc2ccccc2s1	3%[57.1 µM]	4	1.1µM*	-4%	69	-11
Cc1ccc(N2CCN(C(=O)c3ccccc3NC(=O)/C=C\C(=O)O)CC2)cc1	1%	-8	50µM*	-1%	-1	4
N#Cc1ccc(NC(=O)COc2ccccc2C(=O)Nc2ccccc2)cc1	-9%	x	-20%	x	x	x
Cc1cc(=O)oc2cc(OCCCN3C(=O)c4ccccc4C3=O)ccc12	7%	-7	15%	4%	-1	0
N/C(=N\OC(=O)c1ccccc1Cl)c1ccccn1	7%	-25	14%	23%	-51*	0
COCCn1c(SCC(=O)c2ccc(Cl)cc2)nnc1C(C)C	8%	-3	6.3µM*	-1%	-6	-1
Nc1nc2ccccc2n1Cc1ccc(F)cc1	x	x	x	x	1	x
O=C(CC1Sc2ncnn2C1=O)Nc1ccc(Br)cc1 (centres undefined)	12%[57.1 µM]	-7	1.4µM*	4%	3	1
COc1ccccc1/C=N/n1cnnc1	10%[57.1 µM]	-4	10%[57.1 µM]	1%	1	1
Cc1cc(/C=C2\SC(=S)NC2=O)c(C)n1C	-18%	-1	25µM*	-4%	-18	1
Nn1cnnc1N/N=C\c1ccc(-c2ccccc2[N+](=O)[O-])o1	u	-10	-10%	0%	-22	-49*
CCOC(=O)C1CCN(c2ccc(Cl)nn2)CC1	9%	19	23%	0%	3	2
N#C/C(=C/c1ccc(N2CCCCCC2)o1)c1cccc(F)c1	-5%	-13	u	-4%	5	-48*
COc1cccc(NC(=O)CSc2nnc(-c3ccco3)c(-c3ccco3)n2)c1	-5%	4	7.1µM*	0%	-25	-5
CCN(CC)CCCNc1ccc2ncn3c4ccc(O)cc4c(=O)c1c23	-11%[57.1 µM]	-8	9%[11.4 µM]	x	-50*	x
Cc1ccc(/C=C/c2nc3ccccc3c(=O)[nH]2)cc1	55%	-90*	37%	-1%	-7	1
